# Hits are enriched below; roughly 18% of the tested compounds scored in any of these assays.
# TDP1 cell CPT = growth inhibition of DT40 Tdp1-/-;hTDP1 cells with camptothecin (screen for TDP1 inhibitors) | chicken DT40 Tdp1-/-;hTDP1 cells + 20 nM CPT, ATP luminescence, 48 h | Potency, µM (highest dose often 46.2 µM), for inactives: at the highest dose activity change, negative = growth inhibition, most hits filed as inhibitors | 12% of 420,000 active | AID 686979; also: nearly all actives have a fitted effect of over 55% in size
#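 Chicken DT40 Tdp1-/- cells complemented with human TDP1, 400 cells/well, exposed to compounds plus 20 nM camptothecin for at least 48 h at 37 C; viability read as ATP content by CellTiter-Glo luminescence.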
# KAT2A inh = blocks human GCN5L2 histone acetyltransferase | 0.21% of 390,000 active | GCN5L2 HAT assay, ThioGlo1 CoA-SH fluorescence | Potency, µM (doses to about 58.9 µM), for the others: at the top dose activity change, negative = inhibition, most hits filed as inhibitors | Q92830
#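 Free CoA generated was detected with ThioGlo1 (50uM) fluorescence at Ex340nm/Em540nm, read immediately and after 20 min at room temperature. Enzyme, 20 nM in HEPES pH 7.5 buffer, saw compounds 15 min before adding 75uM H3(1-25) peptide and 70uM acetyl-CoA.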
# TDP1 cell noCPT = qHTS for Inhibitors of human tyrosyl-DNA phosphodiesterase 1 (TDP1): qHTS in cells in absence of CPT. DT40 Tdp1-/- hTDP1 cells, no CPT, ATP luminescence, 48 h. 15% of 420,000 active. Potency, µM (top dose mostly 46.2 µM), for inactives: at the top dose activity change, negative = growth inhibition, usual class: inhibitors; also: nearly all actives have a fitted effect of over 55% in size
#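 Growth kinetics read by CellTiter-Glo luminescence after ≥48 hr at 37 °C. Cells: DT40 Tdp1-/- stably carrying human TDP1, 400 per well, compound exposure in the absence of CPT (DMSO vehicle).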
# PLK1 PBD block = PLK1 (human) polo-box domain binding inhibition; P53350; Plk1 PBD binding of FITC phosphopeptide, fluorescence polarization; Potency, µM, inactives show max response, negative = inhibition, usual class: inhibitors; 2.8% of 360,000 active; also: series mostly up to about 57 µM; nearly all actives have a fitted effect of over 65% in size
# Target sequence (P53350 whole entry, looked up, the tested form may be a part): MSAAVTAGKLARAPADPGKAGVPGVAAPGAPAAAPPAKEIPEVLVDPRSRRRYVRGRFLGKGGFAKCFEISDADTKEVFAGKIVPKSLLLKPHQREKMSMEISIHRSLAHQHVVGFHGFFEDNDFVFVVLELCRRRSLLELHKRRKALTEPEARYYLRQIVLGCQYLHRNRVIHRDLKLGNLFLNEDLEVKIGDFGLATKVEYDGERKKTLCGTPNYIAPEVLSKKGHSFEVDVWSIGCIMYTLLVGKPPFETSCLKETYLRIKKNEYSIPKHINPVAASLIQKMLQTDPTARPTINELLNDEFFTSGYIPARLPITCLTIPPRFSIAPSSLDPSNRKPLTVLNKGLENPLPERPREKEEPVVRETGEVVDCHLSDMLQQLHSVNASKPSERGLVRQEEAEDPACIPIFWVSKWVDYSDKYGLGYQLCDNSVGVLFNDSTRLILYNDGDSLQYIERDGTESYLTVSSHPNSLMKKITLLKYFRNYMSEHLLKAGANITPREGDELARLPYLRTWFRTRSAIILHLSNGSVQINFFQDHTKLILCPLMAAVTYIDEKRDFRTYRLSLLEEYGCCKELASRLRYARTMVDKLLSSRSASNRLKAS
# TDP1 block = inhibitors of human tyrosyl-DNA phosphodiesterase TDP1. recombinant TDP1, AlphaScreen DNA substrate cleavage. Potency, µM (highest dose often 130 µM), without a hit: top-dose activity change, negative = inhibition, usual class: inhibitors. 0.28% of 350,000 active. AID 485290; also: nearly all actives have a fitted effect of over 40% in size
#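 Signal: AlphaScreen proximity between streptavidin donor and anti-FITC acceptor beads on intact substrate. Reaction: Tdp1 1 nM, substrate 15 nM final, 5 min RT after 15 min compound preincubation.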
# VDR inhibitor = vitamin D3 receptor (human) inhibition | Potency, µM, for the others: max response, negative = inhibition, usual class: inhibitors | VDR-SRC2-3 peptide fluorescence polarization, 2 h | AID 504847 | P11473 | 0.93% of 400,000 active
#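 Compounds are added to VDR with labelled SRC2-3 coactivator peptide and held 2 h at room temperature. Inhibition of the VDR–peptide interaction is then read as a change in fluorescence polarization.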
# Numbers without * were called inactive; ? = inconclusive; . = no result given; ! = a repeat was not active; [ ] = dose if it differs, or a comment. Calls follow the shape of the dose curve; as a rule, active = well fitted curve in the direction sought with a large enough effect; inconclusive = small, poorly fitted or top-dose-only effect, or another doubt; inactive = no such curve, though single readings can be large; an effect the other way counts as inactive or inconclusive. % is scaled to controls: 0 for no effect and ±100 for the full control effect; potency is read from the fitted curve at half-maximal effect.
SMILES,TDP1 cell CPT,KAT2A inh,TDP1 cell noCPT,PLK1 PBD block,TDP1 block,VDR inhibitor
CCOC(=O)c1c(-c2ccccc2)oc2cc(Br)c(OCc3ccccc3)cc12,-17%,1%,-4%,.,-10%[12.3 µM],8%
C=Cc1ccc(Cn2c(C)c(C(=O)NCc3ccc(Cl)c(Cl)c3)sc2=O)cc1,?,.,?,-4%,.,.
Cc1ccc(-n2[nH]c(C)c(/C=N/c3ccccn3)c2=O)cc1,?,3%,?,0%,-2%,1%
O=C(Nc1ccccc1C(=O)Nc1ccc(Br)cn1)c1ccccc1Cl,15µM*,-6%,?,-1%,1%,-7%
O=C(NC1CC2CCCC(C1)N2Cc1cccs1)c1ccc([N+](=O)[O-])cc1 (centres undefined),.,0%,.,.,2%,.
O=C(Nc1ccccc1)N1CCCN(c2nccc(C(F)(F)F)n2)CC1,29µM*,-6%,?,-4%,0%,2%
CCc1ccc(C2CC(=O)Nc3c2c(C)nn3-c2nc(C)cc(C)n2)cc1 (centres undefined),21µM*,-8%,21µM*,.,1%,9%
COC(=O)c1ccccc1NC(=O)NCc1ccncc1,?,-2%,-11%,21µM*,5%,-2%
CCc1ccccc1NC(=O)Cn1c(=O)n(CCc2ccccc2)c(=O)c2ccccc21,?,2%,?,.,6%,9%
Cc1cccc(Nc2nnc(-c3ccc(C)c(S(=O)(=O)NCC4CCCO4)c3)c3ccccc23)c1 (centres undefined),23µM*,-6%,6.5µM*,.,.,-18%
Cc1ccc(C(C)C)c(OCc2ccc(C(=O)N/N=C/c3ccc(O)c(O)c3)cc2)c1,2.3µM*,-13%,2.1µM*,-1%,0%,-6%
COc1ccc(C(=O)NC2CCCc3c2cnn3-c2ccccc2F)cc1OC (centres undefined),5.2µM*,1%,1.6µM*,1%,2%,-13%
Cc1ccccc1CNC(=O)CCC(=O)N1CCOc2ccc(Cl)cc21,-8%,3%,-14%,-17%,.,-1%
Cc1ccc(NC(=O)CSc2nnc(N)s2)c(C)c1,-3%,17%,1%,.,.,-17%
COc1ccc(C(=O)/C=C/Nc2ccc(NC(C)=O)cc2)cc1OC,16µM*,-18%,?,0%,7%,-5%
CC(C)Oc1ccccc1C1NC(=O)CCC1[N+](=O)[O-] (centres undefined),-1%,1%,-8%,0%,.,-9%
CCOC(=O)C1(S(=O)(=O)c2ccc(Cl)cc2)CCN(Cc2ccc(Cl)cc2)CC1,16µM*,-3%,18µM*,?,2%,-11%
Cc1cccc(C(=O)N2CCCC(CCC(=O)N3CCN(c4ccccn4)CC3)C2)c1 (centres undefined),?,-1%,?,1%,8%,-9%
COc1ccc(CCn2c(-c3ccco3)nc3ccccc3c2=O)cc1OC,2.6µM*,-4%,2.6µM*,-2%,3%,11%
O=C(CNC(c1ccccc1)c1ccccc1)Nc1cc([N+](=O)[O-])ccc1Cl,21µM*,-5%,16µM*,-8%,2%,-5%
O=C1[C@H]2[C@@H](c3ccc(C(F)(F)F)cc3)N[C@]3(CCCN(Cc4ccc(C(F)(F)F)cc4)C3=O)[C@H]2C(=O)N1Cc1ccccc1,18µM*,.,18µM*,-21%,.,.
O=c1c(-c2cccs2)nc2cnc(Oc3cccc(Cl)c3)nc2n1C1CC1,-1%,?,-17%,.,.,?
COc1ccc(CN2C[C@H](Sc3nc4ccccc4[nH]3)C[C@H]2C(=O)N2CCCN(C)CC2)cc1C,3%[9.04 µM],.,-16%,.,.,.
CN(C)CCN1CCN(C(c2ccnc3ccccc23)c2nnnn2-c2ccc3c(c2)OCCO3)CC1 (centres undefined),-23%,.,16µM*,-12%,.,.
COC(=O)COc1ccc(NC(=O)C(c2ccccc2)c2ccccc2)cc1,-35%,-14%,?,6%,.,9%
SMILES,TDP1 cell CPT,KAT2A inh,TDP1 cell noCPT,PLK1 PBD block,TDP1 block,VDR inhibitor
CCOc1ccc2nc(SC3CC(=O)N(c4ccccc4)C3=O)sc2c1 (centres undefined),2.9µM*,-3%,3.7µM*,-8%,-4%,4%
O=C(NCc1cccnc1)C1CCC(c2ccc(Cl)cc2)CC1 (centres undefined),?,-10%,16µM*,-11%,6%,-8%
Cc1oc2ccc(O)c(CN(C)C)c2c1C(=O)c1ccccc1,?,-3%,?,2%,-8%,31%
CC(C)c1ccc(OCC(=O)NNC(=O)c2cnccn2)cc1,?,0%,?,-12%,4%,1%
Fc1ccc(-n2cc(-c3ccccc3)c3c(N4CCOCC4)ncnc32)cc1,21µM*,-23%,21µM*,-9%,1%,9%
CCOc1ccc(Cl)cc1-c1cc(C(=O)NCc2cccc(C(F)(F)F)c2)[nH]n1,10µM*,.,13µM*,-2%,.,.
C=CCN1CCN(C(=O)c2cc3c(s2)CCC(CC)C3)CC1 (centres undefined),?,-3%,16µM*,-12%,3%,-1%

# From PubChem
